Test results: the supplement of paper PMC3724861
The sample as a whole holds a higher share of hits than the screen did. How many sequences the whole screen found active is unknown.

test system: T1, Caupolican (Caup) homeodomain DNA-binding domain; experiment: PBM E-score (8-mer, recovered from the published 9-mer minima) (E-score (dimensionless, -0.5 to 0.5)); Drosophila protein; higher = stronger relative binding preference, active = 0.31 or more
T1 sequence: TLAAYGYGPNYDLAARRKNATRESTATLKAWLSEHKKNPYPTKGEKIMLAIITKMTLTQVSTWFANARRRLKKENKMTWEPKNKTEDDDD
How it was run: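 Caup's homeodomain DNA-binding domain (residues 214-303) was made by in vitro transcription and translation and applied at 100 nM to custom-designed protein binding microarrays. Each value is an enrichment score that gives relative binding preference for a short DNA word, with higher meaning stronger. The 8-mer values were recovered from published 9-mer scores, each of which was the minimum of its two constituent 8-mer scores. A cutoff of 0.31 marks candidate sites.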

Sequence	PBM E-score
GAAACTGC	-0.184 (inactive)
TGGTCAAA	0.0685 (inactive)
AGTGTAAG	0.215 (inactive)
AAGACTAT	0.0648 (inactive)
ATACAAGG	0.283 (inactive)
ATTGTTCA	0.184 (inactive)
GTGTACAC	0.389 (active)
CTCTGGGC	-0.214 (inactive)
CTCTTTTC	-0.1 (inactive)
CCTTGTCA	0.342 (active)
CTATGTTC	0.31 (inactive)
CATACACA	0.309 (inactive)
GATATACA	0.263 (inactive)
CACTTACA	0.243 (inactive)
ACTTGTTG	0.29 (inactive)
ACCGTGTG	0.115 (inactive)
CATGAAGG	0.0126 (inactive)
TAATGTCA	0.258 (inactive)
AGATATTG	0.0643 (inactive)
ACGGGTAC	0.103 (inactive)
GTATGTTA	0.321 (active)
AGGCCCAG	-0.214 (inactive)
GTAAGAGA	0.016 (inactive)
CACATCTC	-0.00827 (inactive)
AGACAACG	0.231 (inactive)
GAAAATCA	0.141 (inactive)

Sequence	PBM E-score
AGCATGCC	-0.0456 (inactive)
ATTGTCCG	0.122 (inactive)
GCTTGTCA	0.352 (active)
CATCACGA	0.107 (inactive)
CGGTTCAA	-0.15 (inactive)
AGTTGGTG	-0.0391 (inactive)
ACGCAATG	0.0404 (inactive)
TCATGTCA	0.391 (active)
ACATGTCG	0.416 (active)
CTCGTACA	0.238 (inactive)
GCGCTGCC	-0.257 (inactive)
ACATGGTC	0.285 (inactive)
CAATGTTA	0.269 (inactive)
GTTCCCAA	-0.045 (inactive)
ACATCACA	0.334 (active)
GTATGAGA	0.0966 (inactive)
GCTGTCAA	0.057 (inactive)
CAGTGTAA	0.218 (inactive)
ATTACAAG	≥ 0.427 (active)
GAATAACA	0.301 (inactive)
ACGTGTTG	0.347 (active)
ATAGTCGG	-0.0656 (inactive)
TAATTACA	0.335 (active)
GACATGTA	0.477 (active)
ATCGTGTC	0.336 (active)
GTTTAATA	0.23 (inactive)

Sequence	PBM E-score
GTTAAGGA	0.00704 (inactive)
CGCTAGAA	-0.14 (inactive)
GCAAGAAC	0.00872 (inactive)
CACGTGTC	0.266 (inactive)
CCATATGG	-0.073 (inactive)
CGTACACG	0.341 (active)
TGTGAACA	0.31 (active)
ATCGTGTA	0.407 (active)
AAAATTAA	0.0601 (inactive)
AACACGGA	0.31 (inactive)
ACCTGGAC	-0.0342 (inactive)
CAGAAGAG	-0.0491 (inactive)
ACAAGTAC	0.35 (active)
GAGTGTAA	0.11 (inactive)
CATAGAGA	0.113 (inactive)
GTGAACAC	0.256 (inactive)
CCTTGTCG	0.277 (inactive)
CATGTTAC	0.42 (active)
CCGTTTTC	-0.0987 (inactive)
CATTACCA	0.119 (inactive)
AGCGTCCA	-0.0936 (inactive)
ACTTGTAT	0.391 (active)
CGCAATAC	0.0451 (inactive)
ACATCGCT	0.178 (inactive)
GAATGACA	0.259 (inactive)
CCGCATAG	-0.0554 (inactive)

Sequence	PBM E-score
CTAAATAA	0.181 (inactive)
CCATGTCA	0.398 (active)
CAGGCCTC	-0.158 (inactive)
CACACAAC	0.14 (inactive)
GATCGCAC	0.0699 (inactive)
CAAGTTAA	0.137 (inactive)
CACGGGAA	-0.0415 (inactive)
TGACTGAA	-0.0626 (inactive)
CGTGAACA	0.206 (inactive)
CACACGTA	0.142 (inactive)
AGCTTCAC	-0.0515 (inactive)
AACAACAT	0.409 (active)
ATTTGACA	0.347 (active)
GCATGTAC	0.413 (active)
ATGTCGAA	0.291 (inactive)
TACATACA	0.415 (active)
CCTGTATC	0.125 (inactive)
CTGTAAGA	0.138 (inactive)
ATGTACGC	0.29 (inactive)
CACCAGGC	-0.132 (inactive)
ACGTTATC	0.0197 (inactive)
AAGGGTTC	-0.134 (inactive)
CAAATGTA	0.294 (inactive)
AACATCTC	0.254 (inactive)
TCCAGTCA	-0.102 (inactive)
GATATGAC	0.0792 (inactive)

Sequence	PBM E-score
ATATGGTC	0.105 (inactive)
TAACATCA	0.305 (inactive)
ATGTAAGA	0.332 (active)
ATACAACA	0.373 (active)
GATTGTAA	0.205 (inactive)
CTATACAG	0.0968 (inactive)
CCTGTCAG	0.115 (inactive)
GCGTACAA	0.256 (inactive)
ATCAACAA	0.289 (inactive)
AGATCGGC	-0.152 (inactive)
ACAAACCG	0.0217 (inactive)
ATTCGTGA	0.114 (inactive)
CCCGTGAA	-0.0554 (inactive)
CCCTGTCA	0.129 (inactive)
ATGCTGAC	0.119 (inactive)
CTGTACTC	0.082 (inactive)
AGCTCAAT	-0.0704 (inactive)
AGATGTTA	0.286 (inactive)
CGTTTTAC	0.0444 (inactive)
AACTTACA	≥ 0.344 (active)
CTACATTA	0.199 (inactive)
AGATGTAG	0.244 (inactive)
AGACATCG	0.0873 (inactive)
AAACATCA	0.279 (inactive)
CCAACACA	0.17 (inactive)
GTCATGGA	-0.0262 (inactive)

Sequence	PBM E-score
CGAGCTCA	-0.105 (inactive)
ATGTAATC	0.348 (active)
CCTGTTAA	0.188 (inactive)
AACATAAG	0.268 (inactive)
ATTGTTAA	0.21 (inactive)
CTTGTATC	0.34 (active)
ACGTAAAT	0.102 (inactive)
GAATACAC	0.25 (inactive)
AGAACAAC	0.229 (inactive)
CGCAGAAC	-0.0278 (inactive)
GAGTACAA	0.262 (inactive)
ACTACCAA	0.167 (inactive)
CTATGTAA	0.338 (active)
GATTCGGC	-0.0366 (inactive)
CACTGGAG	-0.159 (inactive)
AACATGAC	0.42 (active)
AATGTATG	0.243 (inactive)
ACCCGCGT	-0.0456 (inactive)
AAGGCTCA	-0.107 (inactive)
AGAACACG	0.33 (active)
ATGAATCG	0.0391 (inactive)
ACATATAA	0.35 (active)
CAATACAA	0.261 (inactive)
